High-throughput results as filed in PubChem BioAssay.
SNCA expr inhib: inhibitors of alpha-synuclein (SNCA) gene expression | 140,000 tested, 0.17% active | Potency, µM (titrated, usually from 57.2 µM), for inactives: at the top dose activity change, negative = inhibition, hits mostly inhibitors | HEK-293 SNCA-luciferase knock-in, luminescence, 24 h;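 also: potency is read from the fitted curve at half-maximal effect; plate controls were DMSO cells for no effect and cell-free wells for full effect; nearly all actives have a fitted effect of over 45% in size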
HEK293 viab: cell viability loss counter-screen. 150,000 tested, 0.12% active. Potency, µM (highest dose often 57.1 µM), for the others: at the highest dose activity change, negative = cytotoxicity, most hits filed as cytotoxic. HEK-293-SNCA-luc viability, GF-AFC fluorescence, 24 h;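 also: potency is read from the fitted curve at half-maximal effect; 0% = DMSO-treated cells and -100% = medium-only wells without cells; nearly all actives have a fitted effect of over 30% in size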
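Cytotoxicity counterscreen: after 24 h compound treatment of genome-edited SNCA-luciferase HEK-293 cells, live-cell protease substrate GF-AFC read by fluorescence after 30 min; activity scaled between DMSO (0%) and medium-only (-100%), curves Hill-fitted.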
KDM5B inhibitor: KDM5B demethylase inhibition | AID 1347165 | 220,000 tested, 2.6% active | Q9UGL1 | KDM5B demethylase, FDH-coupled NADH fluorescence (FDH is formaldehyde dehydrogenase) | Potency, µM (doses to about 57.7 µM), most hits filed as inhibitors; also: potency is read from the fitted curve at half-maximal effect; 0% is about no effect; nearly all actives have a fitted effect of over 70% in size
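Measured: NADH fluorescence change, 30 min, RT. System: KDM5BΔAP 200 nM final, H3K4me3 peptide, α-KG, Fe(II), ascorbate, NAD⁺ plus FDH, pH 7.5 HEPES. Compounds: titrated, 10 min pre-incubation with enzyme.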
IP6K1 inhibitor: blocks human inositol hexakisphosphate kinase 1 | Q92551 | IP6K1 kinase, ADP-Glo luminescence, 2 h; active compounds read low | activity change, % (series mostly up to about 58 µM) | 140,000 tested, 0.81% active; in the data active = activity change below about -25%; also: % is scaled to controls: 0 for no effect and ±100 for the full control effect
Target sequence (Q92551 whole entry, looked up): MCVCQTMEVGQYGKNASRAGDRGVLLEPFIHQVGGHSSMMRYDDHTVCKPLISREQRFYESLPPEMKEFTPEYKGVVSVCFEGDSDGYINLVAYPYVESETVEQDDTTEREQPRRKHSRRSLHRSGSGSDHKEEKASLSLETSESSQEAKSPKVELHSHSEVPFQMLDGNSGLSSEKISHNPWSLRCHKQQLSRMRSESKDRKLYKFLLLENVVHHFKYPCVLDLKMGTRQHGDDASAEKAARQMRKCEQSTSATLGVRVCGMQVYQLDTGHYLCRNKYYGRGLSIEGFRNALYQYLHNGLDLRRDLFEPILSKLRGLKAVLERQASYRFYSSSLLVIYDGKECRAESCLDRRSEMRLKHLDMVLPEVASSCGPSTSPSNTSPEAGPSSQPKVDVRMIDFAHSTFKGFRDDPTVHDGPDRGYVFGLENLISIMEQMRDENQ
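ADP-Glo luminescence measures ADP made by human IP6K1 during a 2 h RT reaction with ATP/IP6 (mix at 1.3 mM/130 uM); top library doses 57.5 and 19.1 uM final.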
An asterisk follows results filed as active; ! = not confirmed by another sample; [ ] = another dose, or the depositor's remark. Shown are actives, neighbours in structure and some others; about 2.9% of the full set was active somewhere. Unless noted, calls follow the shape of the dose curve; as a rule, active = well fitted curve in the direction sought with a large enough effect; inconclusive = small, poorly fitted or top-dose-only effect, or another doubt; inactive = no such curve, though single readings can be large; an effect the other way counts as inactive or inconclusive.

Results for COCCn1cnc2ccc(OCC3CC3)nc2c1=O ?
SNCA expr inhib: inconclusive; HEK293 viab: 5.8%[87.6 µM]; KDM5B inhibitor: inactive; IP6K1 inhibitor: 7.2

How did COc1ccc([C@@H](NC(=O)c2ccc3cccc(F)c3n2)C2CC(O)C2)cn1 (some centres undefined) do in these assays?
SNCA expr inhib: -9.4%; HEK293 viab: 4.3%; KDM5B inhibitor: 22.4µM*; IP6K1 inhibitor: 14.3

Results for Cc1cc(C[C@@H]2COC[C@@H]2NC(=O)CCc2c(C)nc3ncnn3c2C)on1 ?
SNCA expr inhib: -18.7%; HEK293 viab: -1.6%; KDM5B inhibitor: inactive; IP6K1 inhibitor: 4.5

What do the screens show for `O=C(CSc1nc2ccccc2c(=O)n1-c1ccccc1)N1CCCC1`?
KDM5B inhibitor: inactive

How did O=C(Cc1ccc(-c2ccccc2)cc1)NCCS(=O)(=O)N1CCN(c2ccccc2)CC1 do in these assays?
SNCA expr inhib: -14.9%; HEK293 viab: 9.8%; KDM5B inhibitor: inconclusive; IP6K1 inhibitor: -23.1

What do the screens show for `N#CCCN(C(=O)CSc1nnnn1-c1ccc(O)cc1)c1ccccc1`?
KDM5B inhibitor: inactive

How did COc1ccccc1CC(=O)N1CCCc2ncc(C(=O)Nc3cccc(F)c3)cc21 do in these assays?
SNCA expr inhib: -2.0%[87.6 µM]; HEK293 viab: -25.7%[87.6 µM]; KDM5B inhibitor: inconclusive; IP6K1 inhibitor: 12.2

How did COCCNC(=O)c1nc(-c2cccc(C(F)(F)F)c2)c2cnccn12 do in these assays?
SNCA expr inhib: -7.8%; HEK293 viab: -4.2%; KDM5B inhibitor: 25.1µM*; IP6K1 inhibitor: 0.0

How did COCCNC(=O)CCCN1C(=O)COc2ccc(C(=O)COc3ccc(F)c(Cl)c3)cc21 do in these assays?
SNCA expr inhib: -3.9%; HEK293 viab: 1.4%; KDM5B inhibitor: inconclusive; IP6K1 inhibitor: 5.3

Results for COc1cccc(-c2cc(C3CCN(C(=O)Nc4ccc(F)cc4F)CC3)[nH]n2)c1 ?
SNCA expr inhib: 2.7%; HEK293 viab: 1.3%; KDM5B inhibitor: inactive; IP6K1 inhibitor: -1.2

What do the screens show for `CCOCC(=O)N[C@@H]1CN(c2ncccn2)C[C@H]1CO`?
SNCA expr inhib: 2.4%; HEK293 viab: 4.2%; KDM5B inhibitor: inconclusive; IP6K1 inhibitor: -5.4

How did CN(C)c1ccc(-c2ccnc(N[C@H]3CO[C@H]4[C@@H]3OC[C@H]4OC(=O)Nc3cccc(C#N)c3)n2)cc1 do in these assays?
SNCA expr inhib: -4.2%; HEK293 viab: -22.3%; KDM5B inhibitor: inactive; IP6K1 inhibitor: -1.0

Results for CCc1ccc(NC(=O)[C@H](Cc2ccccc2)N2Cc3ccccc3C2=O)cc1 ?
SNCA expr inhib: -20.6%; HEK293 viab: 5.5%; KDM5B inhibitor: inactive; IP6K1 inhibitor: -6.6

Results for COc1ccc2[nH]c(C(=O)N3C[C@@H](C(N)=O)[C@H](c4n[nH]c(C)n4)C3)cc2c1 ?
SNCA expr inhib: 11.7%; HEK293 viab: -20.7%; KDM5B inhibitor: 28.2µM*; IP6K1 inhibitor: 3.2

Results for CCn1c(=O)c2ccnn2c2ccc(C(=O)NCCc3cccnc3)cc21 ?
SNCA expr inhib: -6.6%; HEK293 viab: 2.3%; KDM5B inhibitor: 31.6µM*; IP6K1 inhibitor: 2.3

How did Cc1cc2c(n1-c1ccc(C(=O)NCc3cccc(Br)c3)cc1)CCC(C)C2 (centres undefined) do in these assays?
SNCA expr inhib: inconclusive; HEK293 viab: -6.0%; KDM5B inhibitor: inconclusive; IP6K1 inhibitor: 19.0

How did NC(=O)Cn1ccc2cc(OCC3CCN(C(=O)CCc4ccccc4)CC3)cnc21 do in these assays?
SNCA expr inhib: -15.4%[87.6 µM]; HEK293 viab: -9.6%[87.6 µM]; KDM5B inhibitor: 31.6µM*; IP6K1 inhibitor: -8.6

What do the screens show for `CC(C)c1nn(-c2c(Cl)cccc2Cl)c2nc(Cc3ccc(OCCO)cc3)[nH]c(=O)c12`?
SNCA expr inhib: 0.192µM*; HEK293 viab: inconclusive; IP6K1 inhibitor: 17.6

What do the screens show for `COc1ccc(CCC(=O)N[C@@H]2CN(c3ncccn3)C[C@H]2CN(C)C)cc1`?
SNCA expr inhib: -13.8%; HEK293 viab: 0.3%; KDM5B inhibitor: 22.4µM*; IP6K1 inhibitor: -1.1

What do the screens show for `COc1ccc(-c2cc(-c3cccc(C(N)=O)c3)cn3cncc23)cc1`?
SNCA expr inhib: 12.2%[87.6 µM]; HEK293 viab: -8.2%[87.6 µM]; KDM5B inhibitor: inconclusive; IP6K1 inhibitor: -7.1

Results for COc1ccccc1C1c2ccc(O)cc2Oc2ncn3nc(C)nc3c21 (centres undefined) ?
KDM5B inhibitor: inactive

Results for O=C(NCCc1c[nH]c2ccc(Cl)cc12)c1cccc(Cl)c1 ?
KDM5B inhibitor: inactive

What do the screens show for `Cc1ccc(-c2cc3c(=O)n(CCNC(=O)Cc4cccc(F)c4)ccn3n2)cc1C`?
SNCA expr inhib: 21.3%; HEK293 viab: -5.5%; KDM5B inhibitor: inconclusive; IP6K1 inhibitor: -2.4

Results for O=C(NCc1nnc2cc(-c3nc(C4CC4)no3)ccn12)c1ccncc1 ?
SNCA expr inhib: 5.2%; HEK293 viab: -4.6%; KDM5B inhibitor: 28.2µM*; IP6K1 inhibitor: 13.5

Results for Cc1ccc(C(CC(=O)N2CCCCC2)c2cn(C)c3ccccc23)cc1 (centres undefined) ?
SNCA expr inhib: -6.7%; HEK293 viab: -14.1%; KDM5B inhibitor: inconclusive; IP6K1 inhibitor: 20.7

What do the screens show for `COc1ccc2c(c1)OCC(CNC(=O)c1cnn3ccccc13)C2` (centres undefined)?
SNCA expr inhib: -3.4%; HEK293 viab: -3.3%; KDM5B inhibitor: 25.1µM*; IP6K1 inhibitor: 10.1

Results for CCOc1ccc(C2Cn3nnc(-c4nc(-c5cccc(C)c5)no4)c3CO2)cc1 (centres undefined) ?
SNCA expr inhib: 25.9%; HEK293 viab: -13.1%; KDM5B inhibitor: 20µM*; IP6K1 inhibitor: -14.3

What do the screens show for `COc1ccc(CC(=O)N2CCCN(c3cc(-c4ccc(Cl)cc4)[nH]n3)CC2)cc1`?
SNCA expr inhib: -25.0%; HEK293 viab: -16.5%; KDM5B inhibitor: inconclusive; IP6K1 inhibitor: -4.5

Results for O=C1N(CCc2ccccc2)c2ccccc2C12CCN([S+](=O)([O-])c1cccs1)C2 (centres undefined) ?
SNCA expr inhib: inconclusive; HEK293 viab: 5.8%; KDM5B inhibitor: inactive; IP6K1 inhibitor: 1.3

Results for Cc1ccc(OCC(=O)N(CC#N)C2CC2)cc1 ?
KDM5B inhibitor: inactive

Results for Cc1cc(F)ccc1Nc1ncncc1-c1nc(-c2ccccc2)no1 ?
SNCA expr inhib: inconclusive; HEK293 viab: -9.4%; KDM5B inhibitor: 7.94µM*; IP6K1 inhibitor: -12.6

What do the screens show for `COc1cc2c(cc1OC)C(C[C@H]1CN(C(=O)c3ccc(N(C)C)cc3)CC[C@H]1CC(=O)O)=NCC2`?
SNCA expr inhib: -25.3%; HEK293 viab: 5.3%; KDM5B inhibitor: 28.2µM*; IP6K1 inhibitor: 12.2

What do the screens show for `Cc1ccc(CN2CCCCCCNC(=O)[C@@H]3C[C@@H](C(=O)N4CCN(c5ccccn5)CC4)C[C@@H]32)o1`?
SNCA expr inhib: 3.9%; HEK293 viab: -11.4%; KDM5B inhibitor: 20µM*; IP6K1 inhibitor: -5.3

Results for CN(C)c1nc2c(c(=O)[nH]1)CCN(Cc1cccc(Cl)c1F)CC2 ?
SNCA expr inhib: -5.5%; HEK293 viab: -13.4%; KDM5B inhibitor: inconclusive; IP6K1 inhibitor: 3.6

What do the screens show for `Cc1ccc(NC(=O)c2cc(S(=O)(=O)N3CCCC(C)C3)cn2C)c(Br)c1` (centres undefined)?
SNCA expr inhib: -11.0%; HEK293 viab: 10.5%; KDM5B inhibitor: inconclusive; IP6K1 inhibitor: 6.6

How did COc1cccc(-c2ccnc3c(-c4ccccc4)c(C)nn23)c1 do in these assays?
SNCA expr inhib: 54.7%; HEK293 viab: -10.0%; KDM5B inhibitor: inactive; IP6K1 inhibitor: 4.1
